RGS4 inh: human RGS4 inhibition | P49798 | Transcreener GDP fluorescence polarization, RGS4-accelerated GTP hydrolysis | Potency, µM (top dose mostly 114 µM), for the others: top-dose activity change, negative = inhibition, actives largely listed as inhibitors | 390,000 compounds, 0.039% hits; note: nearly all actives have a fitted effect of over 75% in size
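MLSMR compounds (23 nl, pin-transferred) preincubated 10 min at room temperature with a 500nM (2x) first reagent, then RGS4 at 900nM (2x) plus Transcreener GDP mix added; fluorescence polarization (620/688 nm) read before and after 90 min at 30 °C.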
USP2a block: inhibitors of human ubiquitin-specific protease USP2a; O75604; USP2 core, Ub-CHOP2 coupled fluorogenic reporter, 485/531; Potency, µM (top dose mostly 38.3 µM), for inactives: at the top dose activity change, negative = inhibition, actives largely listed as inhibitors; 330,000 compounds, 0.01% hits; AID 463254;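 note: plate controls were DMSO wells for no effect and full inhibition by NEM control for full effect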
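Deubiquitinase activity read as fluorescence (485/531 nm) after Ub-CHOP2 cleavage activates the enterokinase reporter on its substrate; USP2 core 10nM, Ub-CHOP2 and substrate 25nM each, 30min compound preincubation then 60min RT; data normalized to NEM, curves fitted.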
Chronic BCR inh: blocks chronic active B-cell receptor signaling | 340,000 compounds, 0.05% hits | Potency, µM (highest dose often 46.1 µM), for inactives: at the highest dose activity change, negative = inhibition, actives largely listed as inhibitors | ABC-DLBCL IkBa-CBG/CBR reporter, luminescence ratio, 4 h; active = well fitted inhibition curve with a large enough effect in the signal ratio, with a control signal flat, not every such curve was filed as active; inconclusive = small, poorly fitted or top-dose-only effect, or effect the other way, or a change in a side signal; the % refers to the signal ratio;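 note: plate controls were basal doxycycline-induced cells for no effect and cells given 10 µM MG132 for full effect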
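TMD8 ABC-DLBCL cells carrying doxycycline-inducible green luciferase fused to IkappaBalpha plus unfused red luciferase were exposed to compounds (up to 46 uM) for 4 hrs at 37C. Activity came from the overlap-corrected green/red luminescence ratio.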
uPA surface inh: inhibitors of cell surface uPA generation; Potency, µM (series often up to 38.3 µM), without a hit: at the top dose activity change, negative = inhibition, actives largely listed as inhibitors; 330,000 compounds, 0.31% hits; cell surface uPA generation assay, qHTS; active = well fitted inhibition curve with a large enough effect; inconclusive = small, poorly fitted or top-dose-only effect; inactive = no such curve, though single readings can be large or run the other way; tested in mouse RAW 264.7 cells; note: nearly all actives have a fitted effect of over 55% in size
KAT2A inh: inhibitors of human GCN5L2 histone acetyltransferase; Q92830; GCN5L2 HAT assay, ThioGlo1 CoA-SH fluorescence; Potency, µM (top dose mostly 58.9 µM), inactives show at the top dose activity change, negative = inhibition, hits mostly inhibitors; 390,000 compounds, 0.21% hits
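qHTS, 1536-well. 20nM enzyme, pH 7.5 HEPES/EDTA/Tween-20 buffer; 15 min compound preinc., RT. Start: 75uM H3(1-25), 70uM AcCoA, 50uM ThioGlo1. Read Ex340/Em540 at t=0 (autofluorescence flag) and t=20 min.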
Eya2 phos inh: inhibitors of human Eya2 phosphatase activity | O00167 | recombinant Eya2, OMFP fluorescence dephosphorylation (OMFP is methylfluorescein phosphate) | Potency, µM (top dose mostly 76.9 µM), for the others: at the highest dose activity, negative = inhibition, most hits filed as inhibitors | 330,000 compounds, 0.006% hits | AID 488837
Target sequence (O00167 whole entry, looked up): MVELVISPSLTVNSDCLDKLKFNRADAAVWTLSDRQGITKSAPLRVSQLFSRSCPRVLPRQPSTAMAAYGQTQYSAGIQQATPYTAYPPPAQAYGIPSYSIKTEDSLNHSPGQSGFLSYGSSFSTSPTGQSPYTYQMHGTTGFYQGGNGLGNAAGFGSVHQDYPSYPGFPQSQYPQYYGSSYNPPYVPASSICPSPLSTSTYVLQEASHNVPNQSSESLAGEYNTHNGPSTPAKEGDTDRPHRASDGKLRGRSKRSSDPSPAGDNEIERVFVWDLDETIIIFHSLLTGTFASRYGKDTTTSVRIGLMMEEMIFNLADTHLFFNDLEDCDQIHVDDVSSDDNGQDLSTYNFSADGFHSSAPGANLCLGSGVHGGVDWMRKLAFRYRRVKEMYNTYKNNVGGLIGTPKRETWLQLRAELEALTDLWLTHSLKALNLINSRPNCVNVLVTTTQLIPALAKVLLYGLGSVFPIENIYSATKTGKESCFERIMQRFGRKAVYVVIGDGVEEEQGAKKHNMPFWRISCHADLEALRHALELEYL
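Eya2 (0.2 uM) preincubated 10 min at ambient with compound, then OMFP substrate added at 50 uM; 10 min reaction in 50 mM HEPES pH 7.5, 50 mM NaCl, 5 uM MgCl2, 0.05% BSA, 1 mM DTT. Fluorescence read at Ex 485/Em 525 nm.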
Active calls of the source: *; i = inactive; u = inconclusive; x = not tested or not shown; ! = not active in a repeat; [ ] = remark or other dose. Compounds with a hit are over-represented: about 0.52% of the library has one in this group of screens. Unless noted, calls come from the whole dose curve; as a rule, active = well fitted curve in the direction sought with a large enough effect; inconclusive = small, poorly fitted or top-dose-only effect, or another doubt; inactive = no such curve, though single readings can be large; an effect the other way counts as inactive or inconclusive. Unless noted, % is set by controls: 0 for no effect and ±100 for the full control effect; potency is the fitted concentration of half-maximal effect.

SMILES	RGS4 inh	USP2a block	Chronic BCR inh	uPA surface inh	KAT2A inh	Eya2 phos inh
Cc1ccc(NC(=O)CSc2nc(=O)n(Cc3cccnc3)c3c2CCC3)cc1F	16%	x	u	x	-4%	x
O=C(Nc1ccccc1O)c1ccc(NS(=O)(=O)c2cccc3cccnc23)cc1	-44%	5%	u	7.1µM*	-11%	-16%
CN(Cc1ccco1)c1ncnc2ccc(-c3ccc4c(ccn4C)c3)cc12	-16%	-1%	6.5µM*	u	-8%	8%
Cc1cccc(-c2ccc3ncnc(N(C)Cc4ccco4)c3c2)c1	x	-1%	u	x	-6%	-14%
Cc1ccc(CNc2nc3ccccc3n2C)cc1	8%	0%	5%	4µM*	-10%	-8%
CCCCC/C=C\C/C=C\C/C=C\CCCCC(=O)O	u	1%	-10%	-17%	14µM*!	-1%
CC(C)(C)NC(=O)Cn1cc(S(=O)(=O)Cc2ccccc2Cl)c2ccccc21	-1%	x	x	x	3%	x
Cc1noc(C)c1-c1nc(NCc2ccccc2)c2ccccc2n1	x	x	x	x	25µM*	x
Cc1ccc(CNC(=O)c2c[nH]n3c(=O)c(Cc4ccc(F)cc4Cl)c(C)nc23)cc1	-15%	x	x	x	35µM*	x
COc1cccc(-c2cc(C(=O)Nc3cc(Cl)ccc3O)on2)c1	-1%	x	x	x	-13%	x
Cc1ccccc1C(=O)Nc1cccc(-c2nc3cccnc3s2)c1	25%	x	x	x	-2%	x
CC(C)OC(C)C	x	x	x	x	8%	x
O=C(Cc1csc2ccccc12)NCc1cccc(Br)c1	5%	x	x	x	-1%	x
COc1cc(Br)c(/C=C/c2ccc3cccc(O)c3n2)cc1OC	-3%	-5%	u	1%	5%	0%
Clc1ccc(OCc2nc(-c3ccccn3)no2)c(Br)c1	u	0%	-21%	3.5µM*	-1%	-3%
COc1ccc(N/C=C2\CCc3ccccc3C2=O)cc1	-46%	-7%	u	1.3µM*	1%	-11%
COc1ccc(-c2cc(C(=O)NN)[nH]n2)cc1OC	14%	-2%	u	10µM*	-6%	9%
Cc1ccn2cc(-c3cccc(NC(=O)CCC(=O)O)c3)nc2c1	7%	-1%	u	3.5µM*	0%	0%
O=C(Nc1nc(-c2ccccn2)cs1)c1cccc(S(=O)(=O)N2CCOCC2)c1	-51%	-1%	-1%	10µM*	-10%	14%
O=C(Nc1ccccc1C(=O)NCc1cccnc1)c1ccccc1F	-8%	-1%	4%	-2%	-26%	9%
COC(=O)C(C)CCCC(C)CCCC(C)CCCC(C)C (centres undefined)	x	x	x	x	-10%	x
COc1cc(C(=O)OCCc2cc3ccccc3c(=O)o2)cc(OC)c1OC	4%	-4%	-21%	1.1µM*	-5%	-6%
COc1cc(C(=O)/C=C/c2cccnc2)c([N+](=O)[O-])cc1OC	-44%	0%	u	8.9µM*	-5%	1%
O=C1c2cccc3c2[C@@H](CCC3)CN1[C@@H]1CN2CCC1CC2	x	x	x	x	-1%	x
O=C1[C@@H]2Cc3c([nH]c4ccccc34)C(c3cccc([N+](=O)[O-])c3)N2C(=O)CN1CCCO (some centres undefined)	0%	-1%	-11%	-12%	-1%	6%
COc1ccc(C(=O)c2ccccc2)c(O)c1O	x	x	x	x	-4%	x

Compound activity (PubChem BioAssay)
